Experimental data reported in PubChem BioAssay AID485317 (Broad Institute, 2010).
Hit rate of the full screen: of about 290,000 compounds, about 11,000 (3.8%) were called active.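 The calls were made as follows: active = mean replicate inhibition above about 79%, with every replicate also reaching it (limit read from the data); inconclusive = only one of the two criteria met; inactive = mean below limit and not every replicate reaching it.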 Many of the other results were omitted from the sample, so actives are more common in it than they were.

biological target: FAD-linked sulfhydryl oxidase ALR (Homo sapiens) (UniProt P55789); experiment: ALR-catalysed DTT oxidation blockers – biochemical, H2O2 detection, HRP-luminol luminescence, single point, primary screen (AID 485317); details: purified ALR, stronger effect = higher value, concentration not given here
Sequence (P55789 whole entry, looked up): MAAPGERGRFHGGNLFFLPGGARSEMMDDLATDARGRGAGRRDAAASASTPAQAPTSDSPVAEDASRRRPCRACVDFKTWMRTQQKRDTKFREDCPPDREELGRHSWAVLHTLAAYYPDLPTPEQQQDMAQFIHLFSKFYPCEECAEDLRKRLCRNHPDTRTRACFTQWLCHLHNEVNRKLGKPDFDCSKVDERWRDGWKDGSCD

inhibition, active:
Cc1cc(N=Nc2ccc3ccccc3c2)ccc1O 86%
COc1ccc(-c2nc3cnccn3c2NC(C)(C)CC(C)(C)C)cc1O 99.6%
Cc1cccc(CSc2nc3c(c(=O)n2C)SCC3)c1 99%
Oc1[nH]c2ccc(Br)cc2c1N=Nc1nn[nH]n1 89.8%
Cc1ccsc1-c1nc(CSCC(=O)NCCN2CCCC2)c(C)o1 97.8%
CN1CCN(CCC(=O)N/N=C/C=C2\N(C)c3ccccc3C2(C)C)CC1 99%
Cc1cccc(N2C(=O)SC(N(CC(=O)O)c3cccc(C)c3)C2=O)c1 (stereo not drawn) 98.6%
CCN(CC)c1ccc(NC(=O)C2CCC(CNc3c(N4CCCC4)c(=O)c3=O)CC2)c(C)c1 (stereo not drawn) 99.4%
CCCCN(CC)CCCNC(=O)CS(=O)(=O)Cc1nc(-c2cccc(OC)c2)oc1C 98.8%
CCn1c(CNc2ccc(OC)cc2)nnc1SCC(=O)c1ccc(OC)cc1 98.6%
CC(NS(=O)(=O)c1ccccc1)c1n[nH]c(=S)n1-c1ccccc1 (stereo not drawn) 86.4%
CC(C)n1c(NCc2c[nH]c3ccccc23)nc2ccccc21 97.9%
COc1cc(N=Cc2c(O)[nH]c3ccccc23)cc(OC)c1OC 96.6%
CC(=O)Nc1ccc(Nc2c3ccccc3nc3ccccc23)cc1 89.9%
COc1ccc(-c2nc(CS(=O)CC(=O)NCc3cccnc3)c(C)o2)cc1OC (stereo not drawn) 99.2%
COc1ccc(/C=C2/SC(=O)N(CCCCCC(=O)Nc3ccccc3C(=O)O)C2=S)cc1 98.9%
Oc1ccc(/C=N/NC2=NCCCCC2)c(O)c1 81.4%
Fc1cccc(Cl)c1CSc1ccc(-c2ccco2)nn1 98.3%
COc1ccc(-c2nc(CS(=O)CC(=O)NCc3ccccc3)c(C)o2)cc1OC (stereo not drawn) 98.9%
CCn1c(SCc2ccccc2)nc2c(c1=O)SCC2 90.4%
O=C(C1CCC(=O)N(C2CC2)C1)N1CCN(c2ccc(Cl)cc2)CC1 (stereo not drawn) 96.7%

inhibition, inactive:
O=C(NCCCc1ccccc1)C1CCC(=O)N(CCc2ccc(Cl)cc2)C1 (stereo not drawn) 0.977%
CC1CCN(C2=NC(=O)/C(=C/c3cn[nH]c3-c3ccccc3)S2)CC1 28.2%
CC(C)n1cnc2c(NCc3ccccc3)cc(N[C@@H](CO)Cc3ccccc3)cc21 -30.8%
O=c1c2ccccc2ccc2ccc(P(=O)(O)O)cc12 -13.1%
Cc1noc(NS(=O)(=O)c2ccc(NC(=O)C34CCC(CC3)C4)cc2)c1C 6.47%
COc1cccc(CNC(=O)CCCC(=O)Nc2cccc([N+](=O)[O-])c2)c1 -3.17%
CC(OC(=O)c1ccccc1NCCO)C(=O)Nc1ccnn1C(C)C (stereo not drawn) -3.31%
Cc1ccc(S(=O)(=O)N2[C@@H](c3ccccc3F)C(C(=O)O)=CC[C@H]2c2ccc(Cl)cc2)cc1 2.55%
CCOC(=O)C1CCN(C(=O)CN2C(=O)NC(C)(c3ccc4cc(OC)ccc4c3)C2=O)CC1 (stereo not drawn) -7.42%
Cc1noc(C)c1C(=O)OC(C)C(=O)Nc1ccc2c(c1)OCO2 (stereo not drawn) -0.736%
CCN(CC(=O)NCc1ccc(Cl)cc1)C(=O)c1c(C)noc1C -1.1%
O=C(CSc1nnc(-c2ccncc2)o1)Nc1cccc(Cl)c1 6.76%
COc1ccccc1N1CCN(C(=O)c2cc3c(-c4ccc(Cl)cc4)nn(C)c3s2)CC1 -109%
C=CCOc1ccc(/C=C/C(=O)OCC(=O)NC(C)c2ccc(F)cc2)cc1 (stereo not drawn) -7.12%
CC(C)c1ccc(NC(=O)NC2CCCCC2)cc1 -0.723%
COCCn1c(C)cc(C(=O)CSc2nnc(C3CC3)n2C2CC2)c1C 13.1%
Cc1ccc(S(=O)(=O)Nc2nc(C)cc(-n3nc(C)cc3C)n2)cc1 7.83%
COCCNC(=O)CCCN1C(=O)c2ccccc2Sc2ncccc21 -3.3%
CCN(CC)c1ccc2cc(C(N)=O)/c(=N\NC(=O)c3ccncc3)oc2c1 8.16%
O=C(Nc1ccccn1)C1CCN(S(=O)(=O)c2ccc3c(c2)OCCO3)CC1 1.39%
CCN(CC(=O)Nc1ccc(OC)cc1)C(=O)CSCc1ccc(C)cc1 -1.67%
Cc1cc(NC(=O)C(C)SCC(=O)Nc2ccccc2N2CCCCC2)no1 (stereo not drawn) 2.47%
Cc1ccc(CNC(=O)c2c(-c3ccccc3)noc2C)cc1 -6.06%
Cc1nc2ccccc2n1CC(=O)N/N=C/c1cccnc1 -8.97%
CN(CC(=O)NNC(=O)CNC(=O)c1ccccc1Cl)S(=O)(=O)c1ccc(Cl)cc1 -3.96%
O=C(c1ccc(Cl)nc1)N1CCN(S(=O)(=O)c2ccc3c(c2)OCCO3)CC1 0.752%
Cn1c(=O)n(Cc2ccco2)c(=N)c2c3c(sc21)CCCC3 3.35%
COc1ccccc1CNC(=O)c1ccc(Cl)c(S(=O)(=O)N2CCCC2)c1 -3.23%
COC(=O)[C@@]12CCCN1[C@H](c1ccc(-c3ccc(F)cc3)c(OC)c1)[C@H]1C(=O)N(C)C(=O)[C@H]12 -0.553%
COc1ccc(C(=O)NC(=S)NNC(=O)CCc2ccccc2)cc1 24.8%
Cc1ccc(Cl)cc1NC(=O)C1CCCN(c2cnccn2)C1 (stereo not drawn) -6.26%
CCc1nc(SCC(=O)Nc2ccccc2OC)n[nH]1 -18%
Cc1nn(-c2ccccc2)nc1C(=O)OCC(=O)N1CCCCC1C (stereo not drawn) 0.513%
CC1CCCN(Cc2nc3c(c(=O)n(C)c(=O)n3C)n2CC(=O)c2ccccc2)C1 (stereo not drawn) -8.6%
COc1ccccc1NS(=O)(=O)c1ccc(C)c(C(=O)NNC(=O)c2csc(N3CCOCC3)n2)c1 -6.78%
CCCn1nc(C(=O)NNC(=O)CCOc2ccccc2OCC)c2ccccc2c1=O 16.7%
Cc1cc(N2CCCC2)ccc1NC(=O)COc1ccc(Cl)cc1 -0.012%
C[C@@H]1CN([C@@H](C)CO)C(=O)c2cccc(NS(=O)(=O)c3ccc(F)cc3)c2O[C@H]1CN(C)C(=O)NC1CCCCC1 -2.04%
Cn1c(CC(=O)Nc2ccccc2)nnc1SCC(=O)c1ccccc1 -3.26%
Cc1nn(CC(=O)NCC2CCCO2)c(=O)c2cc3ccccc3n12 (stereo not drawn) -2.19%
CCC(=O)NNc1cc(=O)c2c(=O)n(C)c(=O)n(C)c2[nH]1 -4.74%
Cc1cc(C)c(S(=O)(=O)N2CCCC2CNC(=O)c2ccc3c(c2)OCO3)c(C)c1 (stereo not drawn) 0.666%
Cc1ccc(NC(=O)CN2CCC3(O)CCCCC3C2c2ccc3c(c2)OCO3)c(C)c1 (stereo not drawn) 6.21%
CC(C)N(C(=O)CN1CCN(S(=O)(=O)c2ccc(Br)s2)CC1)C(C)C -3.29%
COCCN(C(=O)COC(=O)Cc1cccc(OC)c1)c1c(N)n(Cc2ccccc2)c(=O)[nH]c1=O 3.3%
CCOC(=O)c1c(C)[nH]c(C(=O)OCC(=O)N2CCCC2=O)c1C 1.73%
Cc1[nH]c2ccccc2c1C(=O)CN1CC(C)CC(C)C1 (stereo not drawn) -7.59%
O=C(NNC(=O)C1CCC1)c1ccccc1 -8.4%
O=C(CN1C(=O)C2C3CCC(C3)C2C1=O)Oc1ccc2ccccc2c1 (stereo not drawn) -1.46%
O=C(CSCC(=O)Nc1cccc([N+](=O)[O-])c1)Nc1ccccc1 -3.46%
O=C(Cn1c(=O)sc2ccccc21)Nc1nc2c(s1)CCCC2 42.4%
O=C(CSc1nc(Nc2ccccc2)nc(N2CCOCC2)n1)Nc1cc(Cl)ccc1O -0.209%
CCN(CC)C(CNC(=O)CSc1nnnn1-c1cccc(F)c1)c1ccco1 (stereo not drawn) -5.32%
CC(=O)N/N=C(\C)c1ccc(Br)cc1Br -9.48%
O=C1N[C@@H](Cc2ccccc2)C(=O)N2[C@@H]3N(S(=O)(=O)c4ccc(F)cc4)c4ccccc4[C@]3(Br)C[C@@H]12 -1.43%
CCC(CO)Oc1cc(NC(=O)c2ccc(Cl)cc2)c2ncn(C(C)C)c2c1 (stereo not drawn) -2.2%
OCc1ccc(-c2ccccc2)c(-c2ccccc2)c1 -3.81%
CSCCC1NC(=O)N(CC(=O)Nc2cccc(S(=O)(=O)N3CCCCCC3)c2)C1=O (stereo not drawn) 9.93%
CN(Cc1ccc(F)cc1)C(=O)CN1C(=O)c2ccccc2S1(=O)=O 1.6%
Cc1ccccc1NC(=O)C(C)OC(=O)CCC(=O)N(CC(C)C)c1c(N)n(CC(C)C)c(=O)[nH]c1=O (stereo not drawn) -8.82%
CCOC(=O)NN1C(=O)c2ccccc2NC1c1cccc(O)c1 (stereo not drawn) -18.3%
CCc1ccc(S(=O)(=O)NCC(O)COc2ccc(OC)cc2)cc1 (stereo not drawn) -11.7%
O=C(CSc1nnc(Nc2ccccc2F)s1)NC1CCCC1 -1.36%
COCCCn1c(SCC(=O)Nc2oc(C)c3c(C)n[nH]c(=O)c23)nc2sc3c(c2c1=O)CCC3 -9.92%
Oc1c(C=Nc2cccc3nsnc23)ccc2ccccc12 25.2%
O=C(CSc1nccn1-c1cccc(F)c1)NC1CCCC1 -4.77%
O=C(Nc1ccon1)c1nc[nH]c1C(=O)NCc1ccccc1 -9.59%
Cc1noc(C)c1COc1ccccc1C(=O)N(C)CC(=O)Nc1cccc(F)c1 -3.03%
COc1cc(/C=C2\Oc3ccc(C#Cc4ccc(O)cc4)cc3C2=O)cc(OC)c1 4.14%
Cc1cccc(NS(=O)(=O)c2ccc(C)c(C(=O)NCC(c3ccccc3)N(C)C)c2)c1 (stereo not drawn) -16.5%
O=C(CN1C(=O)NC2(CCOc3ccccc32)C1=O)NCc1ccc(F)cc1 (stereo not drawn) -3.27%
COc1ccc2c(CC(=O)NNC(=O)c3ccccc3F)coc2c1 -9.32%
CCN(CC(=O)Nc1c(F)cccc1F)C(=O)c1ccc(-c2ccccc2)cc1 -12%
CCOC(=O)C1CCN(C(=O)c2cccc(S(=O)(=O)N(CC)c3ccccc3)c2)CC1 -13.6%
COCCn1c(C)cc(C(=O)COC(=O)CNC(=O)c2ccco2)c1C 0.463%
Cc1ccc(CN2CC(C(=O)NNC(=O)Cn3ccc(C(F)(F)F)n3)CC2=O)cc1 (stereo not drawn) -1.18%
COc1ccc(CCC(=O)c2ccc(OC)cc2)cc1 -20.1%
